In PubChem BioAssay AID449762 (Southern Research Specialized Biocontainment Screening …, 2010) one finds inhibition data, which are given here for 60 molecules.

Molecules are shown by their SMILES. Out of some 330,000 compounds screened, about 1,900 (0.58%) were called active. Inconclusive results (about 4%) are left out. These entries were drawn from the full list. Measured potencies and affinities stand elsewhere. A number with no mark means an inactive call. Cut-off read from the data, not from the text of the source: inconclusive = inhibition above about 70% without an active follow-up result; inactive = below that.

A short description of this assay: M. tuberculosis growth inhibition, HTS (AID 449762).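 Note: bacterial growth assessed after seven days of incubation.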 Conditions: M. tuberculosis H37Rv growth inhibition, 7H9 media; at 25 µM; stronger effect = higher value.
Regarding `CC(=O)NCC1CCCN(C(=O)c2ccc(OC3CCN(Cc4ccccn4)CC3)cc2)C1` (stereo not given), the inhibition – broadly, the relative decrease from the control value, in per cent – is 8.85%.
With `CC(Oc1ccc2c3c(c(=O)oc2c1)CCC3)C(=O)NC1CCN(Cc2ccccc2)CC1` (stereo not given), the inhibition is 5.54%.
Take `O=C(NCc1ccccc1Cl)c1ccc(S(=O)(=O)Nc2cccc(C(F)(F)F)c2)cc1`: the inhibition is -11.7%.
Turning to `S=C(NCc1cccnc1)Nc1ccc(Oc2ccccc2)cc1`, the inhibition was 4.52%.
On to `Clc1ccc(-c2nc(N3CCCCC3)nc3ccccc23)cc1`, for which the inhibition is 8.31%.
Consider `c1ccc(-c2nc(N3CCCCC3)nc3ccccc23)cc1`, for which the inhibition was 36.9%.
For the molecule `COc1cc(OC)cc(C(=O)Nc2cccc(-c3ccc(N4CCOCC4)nn3)c2)c1`, the inhibition is -3.98%.
Consider `COc1ccc(C(=O)NNC(=O)c2ccc(S(=O)(=O)N3CCOCC3)cc2)cc1`, for which the inhibition was 0.01%.
On to `CCCN1C(=O)C2(SC(NC(C)=O)=NN2C(C)=O)c2cc(C)ccc21` (stereo not given), for which the inhibition is -6.76%.
Consider `COc1ccc(OC)c(S(=O)(=O)N2CCN(C34CC5CC(CC(C5)C3)C4)CC2)c1`, for which the inhibition is 2.72%.
The same measure for `COc1cc(F)ccc1S(=O)(=O)N1CCN(C23CC4CC(CC(C4)C2)C3)CC1`: 9.71%; for `NC(=S)N=Nc1c(O)[nH]c2ccccc12`: -9.66%.
`Oc1[nH]c2ccc(Br)cc2c1N=NC(=S)N1CCOCC1`: the inhibition is 7.05%.
The same measure for `CCCc1cc(C(=O)Nc2ccc(C(C)=O)cc2)no1`: 29.9%; for `CCc1ccc(NC(=O)c2cc(CC(C)C)on2)cc1`: 4.83%.
Turning to `CCOc1ccc(C(=S)N2CCN(C)CC2)cc1`, the inhibition was -1.09%.
The same measure for `CCc1nc(C)cn1S(=O)(=O)c1cc(Cl)c(OC)cc1Cl`: -6.76%.
Consider `CCN(CC)C(=O)c1ccc2c(c1)N(Cc1ccccc1)C(=O)CS2=O` (stereo not given), for which the inhibition is 0.11%.
Regarding `Cc1ccc(C(=O)Nc2cccc(C(F)(F)F)c2)cc1NC(=O)c1nccn1C`, the inhibition is -2.57%.
Regarding `CC(=O)c1ccccc1NC(=O)COC(=O)CCC1CCCC1`, the inhibition was 9.67%.
Take `CC(C)/C=C1\CC/C(=C\c2cccnc2)C1=O`: the inhibition was 11%.
Take `O=C1/C(=C/c2cccnc2)CC/C1=C\c1cccnc1`: the inhibition is -0.97%.
Regarding `COc1cc(/C=C/C(=O)OC(C)C(=O)Nc2ccc(Cl)cn2)ccc1OC(F)F` (stereo not given), the inhibition was 28.3%.
Turning to `COc1ccc(Nc2nc(Cl)nc(NCc3ccco3)n2)c(OC)c1`, the inhibition is -5.12%.
For `Cc1noc(NS(=O)(=O)c2ccc(NC(=O)/C=C/c3ccc(C(C)C)cc3)cc2)c1C`, the inhibition was -12.3%.
Turning to `CC(C)N1C(=O)S/C(=C\c2ccc(-c3ccc(Cl)c(C(=O)O)c3)o2)C1=O`, the inhibition is 4.73%.
`CCN(CC)c1ccc(C=C2C(=O)N(C)C(=S)N(C)C2=O)o1`: the inhibition is 1.5%.
Regarding `CC(=O)c1ccc(OCC(=O)N2CCCC2c2ccc3c(c2)OCCCO3)cc1` (stereo not given), the inhibition is -12.4%.
On to `NC(=O)CN1CCCC1c1ccc2c(c1)OCCO2` (stereo not given), for which the inhibition was -1.31%.
Regarding `CCc1nnc(NC(=O)CN2CCN(Cc3cccc(F)c3)CC2)s1`, the inhibition is 13.7%.
Take `COc1ccc(NS(=O)(=O)c2cccc(C(=O)NCc3ccccn3)c2)cc1`: the inhibition is -5.64%.
The same measure for `O=C(CCn1cnnn1)Nc1ccc(Cl)cc1Cl`: -5.53%; for `O=C(CN1CCCCC1)Nc1nnc(-c2ccccc2)s1`: 5.25%; for `O=C(CN1CCCC1)Nc1ccc([N+](=O)[O-])cc1`: 4.32%.
As to `O=C(OCC(=O)N1CCCC1)c1ccc(Cl)c([N+](=O)[O-])c1`, the inhibition is -6.77%.
Take `COc1ccccc1N1CCN(c2ccc3ccccc3n2)CC1`: the inhibition was 1.84%.
As to `COc1ccccc1N1CCN(c2ccc(Cl)nn2)CC1`, the inhibition is 0.36%.
Regarding `CCCNC(=O)NC(=O)COC(=O)c1cccc(NS(=O)(=O)c2ccc(F)c(F)c2)c1`, the inhibition is 5.38%.
Turning to `CC1(C2CC2)NC(=O)N(CC(=O)N2CCN(c3ccccc3)CC2)C1=O` (stereo not given), the inhibition is -0.6%.
Take `Nc1nc(-c2ccco2)nn1C(=O)CCc1ccccc1`: the inhibition is 6.17%.
The same measure for `CC(=O)c1ccc(NC(=O)C2=CC(c3cccs3)=NS(=O)(=O)N2C)cc1`: 2.16%; for `CC(=O)Nc1ccc(NC2=CC(=O)c3ccccc3C2=O)cc1`: 3.89%.
As to `O=c1[nH]c(Nc2ccc(F)cc2)cc2ccccc12`, the inhibition is -14.1%.
Consider `NS(=O)(=O)c1ccc(NC2=CC(=O)C(=O)c3ccccc32)cc1`, for which the inhibition is 11.2%.
With `O=c1[nH]c(Nc2ccccc2)cc2ccccc12`, the inhibition is 0.07%.
Under `COC(=O)CN(c1ccc(C)cc1)S(=O)(=O)c1c(C)[nH]c(=O)[nH]c1=O` stands -6.71%; under `C=CCSc1nnc(NC(=O)c2ccc(N3CCCC3=O)cc2)s1`, -1.46%.
For `C=CC[C@H](CC(=O)NCCO)C(=O)NC[C@@H](OC(=O)[C@@H](CC=C)CC(=O)OC(C)(C)C)c1ccccc1`, the inhibition is -4.9%.
On to `Cc1ccc(S(=O)(=O)N2CCN(c3ccc(C(F)(F)F)cc3[N+](=O)[O-])CC2)cc1`, for which the inhibition is 16%.
For `Cc1cc(N2CCN(c3ccc([N+](=O)[O-])c4cccnc34)CC2)c2ccccc2n1`, the inhibition was -7.93%.
Consider `CCC1(CC)C(=O)N(Cc2ccccc2)C(=O)N(Cc2ccccc2)C1=O`, for which the inhibition is -1.75%.
In the case of `CCN(c1ccccc1)S(=O)(=O)c1ccc(OC)c(NC(=O)Cc2ccccc2OC)c1`, the inhibition is -3.76%.
`CCN(CCNC(=O)C1CC(=O)N(CCc2ccccc2)C1)c1ccccc1` (stereo not given): the inhibition was -5.61%.
For `CCOc1ccc(/C=N/NC(=S)NC2CC3CC2C2C=CCC32)cc1` (stereo not given), the inhibition is 7.16%.
For `COc1cccc(/C=N/NC(=S)NC2CC3CC2C2C=CCC32)c1O` (stereo not given), the inhibition was -6.6%.
The same measure for `CC1CCCCC12NC(=O)N(CC(=O)NNC(=O)c1ccc(Br)cc1)C2=O` (stereo not given): 1.45%.
In the case of `CCSc1nnc(NC(=O)CSC2=NN3CCCC(=O)N=C3S2)s1`, the inhibition is 2.54%.
Turning to `CN(c1cccc(NC(=O)Cc2ccccc2)c1)S(C)(=O)=O`, the inhibition was 5.18%.
The same measure for `O=C(NC(C(=O)N/N=C/c1ccccc1)c1n[nH]c(=O)c2ccccc12)c1ccccc1` (stereo not given): 2.9%; for `O=C(NC(C(=O)N/N=C/c1ccncc1)c1n[nH]c(=O)c2ccccc12)c1ccccc1` (stereo not given): 2.1%.
